In PubChem BioAssay (NCI):
This is part of a sample that, as a whole, favours compounds with a hit. Of some 83,000 tested, about 20% had one in any assay.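 Testing used 96-well plates and a 48-hour single-concentration exposure. Example: -40 means 40% of the starting cells died.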 Unmarked numbers belong to inactive results. Activity calls are given as the source filed them. How the source made its calls: active means growth percent below 10; inactive means the rest.

Experiments:
Assay in all cases: NCI-60 one-dose screen, 48 h (100 = growth as untreated, 0 = no growth, -100 = all killed)
Settings in all cases: 10 µM unless noted
T-47D breast = system: T-47D breast
BT-549 breast = system: BT-549 breast
MDA-MB-435 melanoma = system: MDA-MB-435 melanoma
SW-620 colon = system: SW-620 colon
MCF7 breast = system: MCF7 breast
HCT-116 colon = system: HCT-116 colon
HCC-2998 colon = system: HCC-2998 colon
KM12 colon = system: KM12 colon

Structure (SMILES) | growth (T-47D breast) | growth (BT-549 breast) | growth (MDA-MB-435 melanoma) | growth (SW-620 colon) | growth (MCF7 breast) | growth (HCT-116 colon) | growth (HCC-2998 colon) | growth (KM12 colon)
COc1cc2c(cc1OCCCN1CCN(CCCOc3cc4c(cc3OC)C(=O)N3C[C@H](F)C[C@H]3C=N4)CC1)N=C[C@@H]1C[C@@H](F)CN1C2=O | 13.4% | -68.5% (active) | -24.9% (active) | -19.1% (active) | 6.75% (active) | 8.44% (active) | -13.1% (active) | -20% (active)
COc1ccc(-c2cc(-c3ccc(Cl)cc3)nc(NCCCCNc3ccnc4cc(Cl)ccc34)n2)cc1 | 78.1% | 85.5% | 93.8% | -61.8% (active) | -69.3% (active) | 23.4% | 26.1% | 76.2%
CC(=O)Nc1ccc(C=Nc2ccc3ccccc3c2)cc1 | 108% | 102% | 112% | 106% | 92.3% | 101% | 92.1% | 108%
C[C@]12CCc3nc(Nc4ccccc4)sc3C1=CC[C@@H]1[C@@H]2CC[C@]2(C)/C(=N/NC(N)=S)CC[C@@H]12 | 9.46% (active) | 35.4% | 30.8% | 18.2% | 24.3% | -46.2% (active) | 84.9% | 33.5%
C=C(CN=[N+]=[N-])[C@@H]1CC[C@]2(C)[C@H](CC[C@@H]3[C@H]4[C@H]5OC(=O)[C@@]4(CCC5(C)C)CC[C@]32C)[C@@]1(C)CCC#N | 55.6% [100 µM] | 78.7% [100 µM] | 76.3% [100 µM] | 87.3% [100 µM] | 64.5% [100 µM] | 47.3% [100 µM] | 89.3% [100 µM] | 81.7% [100 µM]
CN(C)c1cc(NN=C(c2ccc(O)cc2)c2ccc(O)cc2)c([N+](=O)[O-])cc1[N+](=O)[O-] | 19.1% | 115% | 84.9% | 108% | 27.2% | 33.2% | 59.1% | 92%
Cn1cc(-c2nnc(-c3cn(C)c4ncccc34)s2)c2ccccc21 | 47.9% | 68.3% | 9.15% (active) | 61.6% | 58.6% | 76.6% | 82.6% | 25.4%
